{
  "source": "paper PMC5540273",
  "about": "(PLoS ONE, 2017);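 note: KINOMEscan kinase panel screen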",
  "data": [
    {"tested_on": "CSNK1A1L", "settings": "concentration: 1 μM, replicates: in singlicate; n = 1", "units": {"%Inh": "%"}, "values": [
      {"smiles": "Cc1ccc(C)c(NC(=O)NC2CCN(c3ccnc(Nc4ccc(F)cc4)n3)C2)c1", "note": "(stereo not drawn) [GSK1379720]", "%Inh": 0},
      {"smiles": "Cl.Cl.NCC(NC(=O)c1cc(-c2ccccc2)c(-c2ccnc3[nH]ccc23)s1)c1ccccc1", "note": "(stereo not drawn) [GSK1321561]", "%Inh": 97.1},
      {"smiles": "CN(C)Cc1ccc(-c2ccc3c(Nc4ccc(Oc5ccccn5)cc4)ccnc3c2)o1", "note": "[GW567148]", "%Inh": 9},
      {"smiles": "COc1cccc(C(=O)Nc2cccc(Oc3ccc4nc(NC(=O)C5CC5)cn4n3)c2)c1", "%Inh": 17},
      {"smiles": "CNC(=O)c1ccccc1Nc1nc(Nc2ccc(N3CCOCC3)cc2)ncc1Cl.Cl", "note": "[GSK1576028]", "%Inh": 68},
      {"smiles": "C[C@@H]1CC[C@@H](C(=O)Nc2ccccc2)CN1c1cc(-c2ccc3c(N)n[nH]c3c2)nc(N)n1", "note": "[GSK2286062]", "%Inh": 6},
      {"smiles": "Cn1cc(-c2ccc3c(c2)CCN3C(=O)Cc2cccc(Cl)c2)c2c(N)ncnc21", "note": "[GSK2606590]", "%Inh": 13},
      {"smiles": "FC(F)(F)c1ccc(/C=C/c2cncnc2Nc2ccc3[nH]c(Cc4ccccc4)nc3c2)cc1", "note": "[GW709199]", "%Inh": 36},
      {"smiles": "COc1cccc(NC(=O)NC2CCN(c3ccnc(Nc4cc(OC)c(OC)c(OC)c4)n3)C2)c1", "note": "(stereo not drawn) [GSK1379763]", "%Inh": 0},
      {"smiles": "Fc1ccc(-c2ncn(C3CCNCC3)c2-c2ccnc(Oc3ccc(-c4ccccc4)cc3)n2)cc1", "note": "[SB-245391]", "%Inh": 71},
      {"smiles": "Oc1cc(Nc2ccnc3cc(I)ccc23)ccc1F", "note": "[GW552771]", "%Inh": 16},
      {"smiles": "COC(=O)Nc1nc2ccc(Oc3ccc(NC(=O)Nc4cc(C(F)(F)F)ccc4F)cc3)cc2n1C.Cl", "note": "[GW692089]", "%Inh": 0}
    ]}
  ]
}
